Most compounds without a hit are left out; they make up all but 19% or so of the library.
TDP1 cell CPT = DT40-hTDP1 cell growth loss with CPT | chicken DT40 Tdp1-/-;hTDP1 cells + 20 nM CPT, ATP luminescence, 48 h | Potency, µM (doses to about 46.2 µM), for inactives: at the highest dose activity change, negative = growth inhibition, hits mostly inhibitors | hit rate 12% among 420,000 | AID 686979; also: potency is read from the fitted curve at half-maximal effect; % is scaled to controls: 0 for no effect and ±100 for the full control effect; nearly all actives have a fitted effect of over 55% in size
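Chicken DT40 Tdp1-/- cells stably complemented with human TDP1 were seeded at 400 cells/well in medium containing 20 nM camptothecin, exposed to pin-transferred compounds, and grown at 37 °C for at least 48 hr. Viability was read as ATP luminescence.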
HepG2 tox = counter-screen for TGF-b inhibitors: cytotoxicity in HepG2 cells; hit rate 0.76% among 410,000; Potency, µM (doses to about 46.1 µM), for inactives: top-dose activity change, negative = cytotoxicity, hits mostly cytotoxic; HepG2 CAGA-GFP viability, ATP luminescence, 18 h; also: potency is read from the fitted curve at half-maximal effect
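CellTiter-Glo luminescence gave cytotoxicity after 18 hours at 37 degrees C. The cells were HepG2 CAGA-GFP in 1% FBS DMEM, stimulated with 500 pg/mL TGF-beta after compound addition. %Activity was normalised to no-cell wells (complete cell-killing) and DMSO (no toxicity), and curves were fitted and classified.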
TGFb inhibitor = TGF-b pathway inhibition; HepG2 CAGA-GFP TGF-b/SMAD3 reporter, GFP fluorescence, 18 h; TGF-beta stimulated, 500 pg/mL final; Potency, µM (titrated, usually from 46.1 µM), inactives show at the highest dose activity, negative = inhibition, usual class: inhibitors; hit rate 1.2% among 410,000; also: potency is read from the fitted curve at half-maximal effect; % is scaled to controls: 0 for no effect and ±100 for the full control effect; nearly all actives have a fitted effect of over 65% in size
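Inhibition was scored as loss of TGF-beta-induced (500 pg/mL final, 18 hours, 37 degrees C) GFP in HEPG2 cells carrying a CAGA-GFP reporter, in DMEM with 1% FBS. Well GFP was summed per cell; Activity was normalised to unstimulated and stimulated DMSO wells, then concentration-response fitting.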
TDP1 block = TDP1 (human) enzyme inhibition. Potency, µM (series often up to 130 µM), for the others: top-dose activity change, negative = inhibition, most hits filed as inhibitors. recombinant TDP1, AlphaScreen DNA substrate cleavage. hit rate 0.28% among 350,000. AID 485290; also: potency is read from the fitted curve at half-maximal effect; % is scaled to controls: 0 for no effect and ±100 for the full control effect; nearly all actives have a fitted effect of over 40% in size
Target sequence (Q9NUW8 whole entry, looked up): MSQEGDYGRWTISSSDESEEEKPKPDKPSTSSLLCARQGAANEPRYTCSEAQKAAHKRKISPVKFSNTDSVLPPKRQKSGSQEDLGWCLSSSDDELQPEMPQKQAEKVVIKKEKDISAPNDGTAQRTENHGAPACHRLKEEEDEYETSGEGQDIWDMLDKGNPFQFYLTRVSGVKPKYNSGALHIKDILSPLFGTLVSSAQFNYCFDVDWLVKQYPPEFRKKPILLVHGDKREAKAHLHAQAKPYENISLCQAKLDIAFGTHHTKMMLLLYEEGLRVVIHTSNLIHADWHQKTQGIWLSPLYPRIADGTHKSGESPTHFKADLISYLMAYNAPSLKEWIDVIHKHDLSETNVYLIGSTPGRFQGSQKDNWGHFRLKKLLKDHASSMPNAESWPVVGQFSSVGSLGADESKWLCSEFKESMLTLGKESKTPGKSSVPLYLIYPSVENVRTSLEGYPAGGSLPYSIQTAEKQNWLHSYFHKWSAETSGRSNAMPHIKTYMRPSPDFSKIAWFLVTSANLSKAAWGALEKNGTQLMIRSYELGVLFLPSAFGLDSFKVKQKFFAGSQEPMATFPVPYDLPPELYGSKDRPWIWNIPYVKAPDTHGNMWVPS
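AlphaScreen read-out: signal falls as enzyme removes the 3' tyrosine-FITC from a 5'-biotinylated DNA oligo (15 nM, 5 min, RT). Enzyme was E. coli-made recombinant Tdp1 at 1 nM, exposed to compound for 15 min beforehand; beads 10 ug/ml, 10 min.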
IL-1B inflam inh = blocks inflammasome-driven IL-1 beta release. AID 743279. hit rate 4.7% among 360,000. activity change, % at 57.5 µM. THP-1 LPS/ATP IL-1B secretion, AlphaLISA, 16 h; hits give low values; in the data active = activity change below about -50%; inconclusive = mostly about -30% to -49%; also: % is scaled to controls: 0 for no effect and ±100 for the full control effect
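Secreted IL-1B measured by AlphaLISA bead assay after 16 h compound exposure of THP-1 cells; compounds (final up to 57.5 uM) added 1 h before LPS (250 ng/mL) and ATP (1.25 mM) stimulation; lower signal means less secretion.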
DT40 TDP1 no CPT = qHTS for Inhibitors of human tyrosyl-DNA phosphodiesterase 1 (TDP1): qHTS in cells in absence of CPT; DT40 Tdp1-/- hTDP1 cells, no CPT, ATP luminescence, 48 h; Potency, µM (highest dose often 46.2 µM), without a hit: top-dose activity change, negative = growth inhibition, actives largely listed as inhibitors; AID 686978, 2013; hit rate 15% among 420,000; also: potency is read from the fitted curve at half-maximal effect; % is scaled to controls: 0 for no effect and ±100 for the full control effect; nearly all actives have a fitted effect of over 55% in size
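Growth of hTDP1-complemented DT40 Tdp1-knockout cells is measured by ATP luminescence after at least 48 hr compound exposure at 37 °C, with DMSO substituting for the 20 nM CPT used in the parallel screen.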
An asterisk follows results filed as active; ? = inconclusive; . = no result shown. Unless noted, calls follow the shape of the dose curve; as a rule, active = well fitted curve in the direction sought with a large enough effect; inconclusive = small, poorly fitted or top-dose-only effect, or another doubt; inactive = no such curve, though single readings can be large; an effect the other way counts as inactive or inconclusive.

SMILES	TDP1 cell CPT	HepG2 tox	TGFb inhibitor	TDP1 block	IL-1B inflam inh	DT40 TDP1 no CPT
N#Cc1c(/N=C/c2ccco2)oc(-c2ccccc2)c1-c1ccccc1	?	-0.2%	-20.5%	5.2%	-7.6	?
COc1ccc(C(=O)NC23CC4CC(CC(C4)C2)C3)cc1	-2.5%	-2.4%	7.4%	.	2.0	-10.0%
COc1cccc(C2C3=C(N=C4SCC(=O)N42)c2ccccc2CC3)c1OC (centres undefined)	23.1µM*	27.1%	1.1%	6.8%	-17.0	20.6µM*
O=[N+]([O-])c1ccc2[nH]ncc2c1	5.8%	-1.0%	15.8%	1.2%	16.5	-29.0%
CCOC(=O)c1ccccc1NC(=O)/C=C/c1cc(OC)c(OC)c(OC)c1	-20.1%	-15.9%	15.7%	3.0%	-6.6	6.51µM*
Cc1ccc(N2CCN(C(=S)c3ccc(-c4cccc([N+](=O)[O-])c4)o3)CC2)cc1	-4.9%	-19.7%	-35.9%	4.8%	0.0	-13.9%
CCOc1ccc(C(=O)Nc2ccc(S(=O)(=O)Nc3nc(C)cc(C)n3)cc2)cc1OC	-27.9%	3.8%	-8.9%	-2.3%	.	-20.1%
COc1cc2c(cc1NC(=O)COC(=O)C1CC(=O)N(Cc3ccco3)C1)oc1ccccc12 (centres undefined)	-0.9%	-24.6%	4.5%	-1.1%	-56.3*	-29.5%
CC(C)c1ccc(NS(=O)(=O)c2cccc3cccnc23)cc1	-22.7%	-15.6%	0.9%	.	?	-14.4%
CC(O)(c1cccc(F)c1)c1nc(-c2ccc(Cl)cc2)cs1 (centres undefined)	?	-57.8%	?	.	31.1	?
CCOC(=O)c1ccc(NC(=O)c2c(NCc3cc(OC)c(OC)cc3OC)sc3c2CCCC3)cc1	23.1µM*	-26.3%	0.0%	10.4%	.	?
Cc1ccc(NC(=O)CN(C)Cc2cccs2)cc1Cl	?	-9.6%	-8.5%	-5.3%	-16.8	20.6µM*
Cc1ccc2scc(N3CCc4ccccc4C3)c(=O)c2c1	?	-28.5%	-11.1%	4.1%	.	?
O=C(Cc1ccccc1)NC(Nc1ccccc1)C(Cl)(Cl)Cl (centres undefined)	?	14.5%	25.9%	3.6%	-9.3	-19.9%
CCc1nn(CC(=O)Nc2ccc(C)c(F)c2)c(=O)c2cc3cc(C)ccc3n12	?	-5.4%	-4.7%	2.5%	.	?
Cc1cc(NC(=O)CS(=O)(=O)c2cn(Cc3cccc(C(F)(F)F)c3)c3ccccc23)no1	?	-1.3%	?	.	12.8	20.6µM*
CCOC(=O)CSc1nnc(C2CCCCC2)n1C	-21.4%	-9.4%	1.4%	-1.0%	2.4	-5.2%
CC(C)(C)Cc1nnc(NC(=O)CSc2ccccc2)s1	?	-15.2%	-8.8%	.	0.0	?
O=C(Cn1nc(-c2ccccc2)c2ccccc2c1=O)Nc1cccc(O)c1	0.0%	7.7%	12.3%	.	-52.2*	-22.9%
Cc1ccc(-n2nnnc2SCn2nnc3ccccc3c2=O)cc1	?	4.5%	-16.4%	2.0%	-5.1	13µM*
Cc1ccc(C)c(S(=O)(=O)N2CCN(CC(=O)Nc3sccc3C#N)CC2)c1	16.4µM*	-35.9%	?	3.4%	-1.8	18.4µM*
COc1ccc(C(=O)CCS(=O)(=O)c2ccc(F)cc2)cc1OC	.	.	.	1.4%	.	.
CC1CCc2c(sc3nc(-c4cc5cc(Br)ccc5oc4=O)[nH]c(=O)c23)C1 (centres undefined)	-14.9%	-16.1%	-2.4%	-1.3%	.	-18.4%
COC(=O)C1=C(C)N(C(C)C)C(=O)C1(NC(=O)c1ccccc1OC)C(F)(F)F (centres undefined)	-22.0%	2.3%	-29.4%	-0.6%	.	-23.3%
Oc1cc(-n2cccn2)c(O)cc1-n1cccn1	5.8µM*	-0.2%	-7.7%	8.6%	-3.5	4.11µM*
SMILES	TDP1 cell CPT	HepG2 tox	TGFb inhibitor	TDP1 block	IL-1B inflam inh	DT40 TDP1 no CPT
Cc1ccccc1-n1cc(C(=O)c2cc(Cl)ccc2O)cc(C#N)c1=O	?	-16.8%	?	0.0%	0.0	11.6µM*
COc1ccc(C(=O)CC(=O)Nc2ccc([N+](=O)[O-])cc2)cc1	16.4µM*	-48.3%	?	.	?	?
COc1ccc2c(c1OC)c(=O)n1c3ccc(OC(C)C(=O)NCCCN4CCOCC4)cc3c3ccnc2c31 (centres undefined)	13µM*	-9.9%	22.0%	.	?	6.51µM*
Cc1c(C(=O)NCCc2ccccc2)oc2ccc(S(=O)(=O)N3CCOCC3)cc12	-23.8%	0.0%	-1.2%	2.6%	-3.6	?
O=C1C=CC(=O)c2c(O)c(CO)c(CO)c(O)c21	2.06µM*	10µM*	11.2µM*	.	-1.3	2.91µM*
CC(C)(C)OC(=O)NCCCCCNC(=O)c1[nH]cnc1C(=O)N[C@@H](CCCCNC(=O)OC(C)(C)C)C(=O)OC(C)(C)C	16.4µM*	2.9%	?	7.7%	-20.6	16.4µM*
O=C(N/N=C/c1ccc(O)c(Br)c1)c1cc2c(ccc3ccccc32)o1	?	-1.5%	4.4%	0.3%	?	-4.1%
O=C(Nc1cc(Cl)cc(Cl)c1)Nc1cnccn1	?	-6.9%	-12.2%	0.4%	0.0	16.4µM*
CC1CCN(C(=O)c2cc(-c3ccc(Br)cc3)on2)CC1	-19.7%	-2.6%	11.3%	0.9%	.	-16.9%
COc1ccc(/C=N/NC(=O)c2ccc(NC(C)=O)cc2)cc1COc1ccc(F)cc1F	?	-5.6%	4.1%	.	0.0	-13.7%
CCc1ccc(NC(=O)N2CCOc3ccc(Cl)cc32)cc1	-18.9%	-60.4%	-10.4%	3.9%	.	13µM*
O=C1NC[C@H](c2ccccc2)OC(=O)[C@H](Cc2ccc(F)cc2)CC/C=C/C[C@@H]1CC(=O)N(CCO)Cc1ccccc1	9.2µM*	.	?	2.3%	0.0	10.3µM*
